The record followed here is PubChem BioAssay.

Each structure is given as a SMILES string. Inconclusive results are not listed. The source made the active and inactive calls. Unless noted, the limit is not given here; nearly all actives have AC50 up to about 30 µM.
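Also: cells exposed to compound for 48 hours before readout.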

One test can be described thus: growth inhibition of DIPG cells – cell-based, MIPE4.0 library, CellTiter-Glo luminescence, qHTS (AID 1347066). The settings on record: SU-DIPG-VI viability, CellTiter-Glo ATP luminescence.
With `CC(NCCc1ccc(O)cc1)C(O)c1ccc(O)cc1` (configuration not stated), the call was inactive.
Regarding `N[C@@H](CC(=O)N1CCn2c(nnc2C(F)(F)F)C1)Cc1cc(F)c(F)cc1F`, the molecule was classed as inactive.
As to `CC1(C)CCC[C@]2(C)[C@H]3CC(=O)O[C@]3(C)CC[C@@H]12`, the call was inactive.
On to `OC[C@@H](O)[C@@H](O)[C@H](O)[C@@H](O)CO`, for which the molecule was called inactive.
Same read-out and setting: next, `O=c1ccn([C@@H]2O[C@H](CO)[C@@H](O)[C@H]2O)c(=O)[nH]1`: “inactive”; `CC1CC2C3CCC4=CC(=O)C=C[C@]4(C)[C@@]3(F)[C@@H](O)C[C@]2(C)[C@@]1(O)C(=O)CO` (some centres not stated): “inactive”; `CC(C)(CO)[C@@H](O)C(=O)NCCC(=O)O`: “inactive”.
Same read-out and setting: next, `CC(C)C(C)/C=C/C(C)C1CCC2C3=CC=C4CC(O)CCC4(C)C3CCC21C` (configuration not stated): “inactive”.
For the molecule `CN(C)CC[C@H](c1ccc(Cl)cc1)c1ccccn1`, the result was inactive.
Turning to `C[C@H]1COC2=C1C(=O)C(=O)c1c2ccc2c1CCCC2(C)C`, the molecule was called inactive.
Same read-out and setting: next, `CN1C(C(=O)Nc2ccccn2)=C(O)c2sc(Cl)cc2S1(=O)=O`: “inactive”.
Still for that read-out and setting: next, `Nc1nc(N)c2nc(CNc3ccc(C(=O)NC(CCC(=O)O)C(=O)O)cc3)cnc2n1` (configuration not stated): “inactive”; `COC(=O)/C=C/C(=O)OC`: “inactive”; `CC(C)=CCC/C(C)=C/CC/C(C)=C/CC/C(C)=C/CC/C(C)=C/CC/C(C)=C/CC/C(C)=C/CC/C(C)=C/CC/C(C)=C/CO`: “inactive”.
Same read-out and setting: next, `Cc1cc2nc3c(=O)[nH]c(=O)nc-3n(CC(O)C(O)C(O)CO)c2cc1C` (configuration not stated): “inactive”; `Oc1cc2c(cc1O)C1c3ccc(O)c(O)c3OCC1(O)C2` (configuration not stated): “inactive”; `CCCCS(=N)(=O)CCC(N)C(=O)O` (configuration not stated): “inactive”.
Take `Nc1nc(F)nc2c1ncn2[C@@H]1O[C@H](COP(=O)(O)O)[C@@H](O)[C@@H]1O`: the call was inactive.
On to `CC[C@@]1(O)C(=O)OCc2c1cc1n(c2=O)Cc2cc3cc(O)ccc3nc2-1`, for which the molecule was classed as inactive.
`CC1=C(C(=O)O)N2C(=O)[C@@H](NC(=O)C(N)c3ccccc3)[C@H]2SC1` (some centres not stated): the call was inactive.
On to `N#CC(c1ccc(Cl)cc1)c1c(Cl)cc(-n2ncc(=O)[nH]c2=O)cc1Cl` (configuration not stated), for which the AC50 was 13.2 µM (active).
With `COc1ccc(C2Sc3ccccc3N(CCN(C)C)C(=O)C2OC(C)=O)cc1` (configuration not stated), the result was inactive.
On to `COc1ccc2nc3cc(Cl)ccc3c(Nc3cc(CN4CCCC4)c(O)c(CN4CCCC4)c3)c2n1`, for which the result was inactive.
Turning to `CC(=O)NC(CS)C(=O)O` (configuration not stated), the molecule was classed as inactive.
Regarding `C[C@]12CCC3c4ccc(O)cc4CCC3C1CCC2=O` (some centres not stated), the result was inactive.

Another test is described as follows: JHH-DIPG-1 glioma cell viability, MIPE5.0 library, CellTiter-Glo luminescence, qHTS (AID 1347067; cut-off not given, nearly all actives have AC50 up to about 26 µM). The settings on record: JHH-DIPG-1 glioma viability, CellTiter-Glo ATP luminescence.
As to `Cc1c(-c2cnccn2)ssc1=S`, the AC50 was 14.8 µM (active).
Take `CC(NCCc1ccc(O)cc1)C(O)c1ccc(O)cc1` (configuration not stated): the result was inactive.
As to `N[C@@H](CC(=O)N1CCn2c(nnc2C(F)(F)F)C1)Cc1cc(F)c(F)cc1F`, the call was inactive.
Still for that read-out and setting: next, `OC[C@@H](O)[C@@H](O)[C@H](O)[C@@H](O)CO`: “inactive”; `CC(C)(CO)[C@@H](O)C(=O)NCCC(=O)O`: “inactive”.
With `CC(C)C(C)/C=C/C(C)C1CCC2C3=CC=C4CC(O)CCC4(C)C3CCC21C` (configuration not stated), the outcome was inactive.
As to `C[C@H]1COC2=C1C(=O)C(=O)c1c2ccc2c1CCCC2(C)C`, the AC50 was 20.9 µM (active).
`CN1C(C(=O)Nc2ccccn2)=C(O)c2sc(Cl)cc2S1(=O)=O`: the molecule was classed as inactive.
The same measure, in the same setting: then `Nc1nc(N)c2nc(CNc3ccc(C(=O)NC(CCC(=O)O)C(=O)O)cc3)cnc2n1` (configuration not stated), with “inactive”; and `COC1=C(OC)C(=O)C(C/C=C(\C)CC/C=C(\C)CC/C=C(\C)CC/C=C(/C)CC/C=C(\C)CC/C=C(\C)CC/C=C(\C)CC/C=C(\C)CC/C=C(\C)CCC=C(C)C)=C(C)C1=O`, with “inactive”.
Same read-out and setting: then `COC(=O)/C=C/C(=O)OC`, with “inactive”; and `Cc1cc2nc3c(=O)[nH]c(=O)nc-3n(CC(O)C(O)C(O)CO)c2cc1C` (configuration not stated), with “inactive”; and `CN[C@@H]1[C@H](O[C@H]2[C@H](O[C@@H]3[C@@H](O)[C@H](O)[C@@H](N=C(N)N)[C@H](O)[C@H]3N=C(N)N)O[C@@H](C)[C@]2(O)C=O)O[C@@H](CO)[C@H](O)[C@H]1O`, with “inactive”.
With `CCCCS(=N)(=O)CCC(N)C(=O)O` (configuration not stated), the molecule was called inactive.
Turning to `Cc1coc2c1C(=O)C(=O)c1c-2ccc2c1CCCC2(C)C`, the AC50 was 7.42 µM (active).
As to `Nc1nc(F)nc2c1ncn2[C@@H]1O[C@H](COP(=O)(O)O)[C@@H](O)[C@@H]1O`, the result was inactive.
In the case of `CC[C@]1(O)CC2CN(CCc3c([nH]c4ccccc34)[C@@](C(=O)OC)(c3cc4c(cc3OC)N(C)[C@H]3[C@@](O)(C(=O)OC)[C@H](OC(C)=O)[C@]5(CC)C=CCN6CC[C@]43[C@@H]65)C2)C1` (some centres not stated), the AC50 was 0.0468 µM (active).
For `N#CC(c1ccc(Cl)cc1)c1c(Cl)cc(-n2ncc(=O)[nH]c2=O)cc1Cl` (configuration not stated), the call was inactive.
On the same count and under the same terms, next, `Clc1ccc(CCC(Cn2ccnc2)Sc2c(Cl)cccc2Cl)cc1` (configuration not stated): “inactive”.
In the case of `COc1ccc2nc3cc(Cl)ccc3c(Nc3cc(CN4CCCC4)c(O)c(CN4CCCC4)c3)c2n1`, the AC50 was 11.8 µM (active).
Regarding `CC(=O)NC(CS)C(=O)O` (configuration not stated), the outcome was inactive.
Same read-out and setting: next, `C[C@]12CCC3c4ccc(O)cc4CCC3C1CCC2=O` (some centres not stated): “inactive”.
